Results as given in PubChem BioAssay (EPA / NIEHS).
Records with an inconclusive call do not appear. The source made the active and inactive calls. The calls were made as follows, unless noted: active = hit-call score of the fitted dose curve at least 0.9, where 1 is the maximum; inactive = score below 0.9.

What was measured:
[1] = read-out: Macrophage colony-stimulating factor (MCSF), CSF1 (gene 1435); assay: BSK_LPS_MCSF: BioMAP Diversity Plus: LPS Assay for Macrophage colony-stimulating factor (MCSF) Biomarker Activity (AID 2283083); details: primary human HUVEC with PBMC; actives raise or lower the signal
Outline: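 HUVEC–PBMC co-culture, M-CSF measured by ELISA 24 h after chemical dosing. Fitted in both directions relative to DMSO as negative control; overt cytotoxicity assessed by SRB total-protein staining in parallel cultures.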

[2] = read-out: Tissue Factor, F3 (gene 2152); assay: BSK_LPS_TissueFactor: BioMAP Diversity Plus: LPS Assay for Tissue Factor Biomarker Activity (AID 2283084); details: primary human HUVEC with PBMC; actives raise or lower the signal
Outline: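 Human umbilical vein endothelial cells co-cultured with PBMC were dosed with compound. Cell-surface CD142 was measured by ELISA 24 h later. Activity was fitted bidirectionally against DMSO, with SRB total-protein staining in parallel cultures for cytotoxicity.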

[3] = read-out: Tumor necrosis factor (Homo sapiens) (UniProt P01375); assay: BSK_LPS_TNFa: BioMAP Diversity Plus: LPS Assay for Tumour Necrosis Factor alpha (TNFa) Biomarker Activity (AID 2283085); details: primary human HUVEC with PBMC; actives raise or lower the signal
Outline: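 Human umbilical vein endothelial cells co-cultured with PBMC were exposed to test chemical and TNFa measured by ELISA 24 h after dosing. Bidirectional curve fitting was done relative to DMSO as negative control and baseline.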

CD38, CD38 (gene 952) = assay: BSK_SAg_CD38: BioMAP Diversity Plus: SAg Assay for CD38 Biomarker Activity (AID 2283087); details: primary human HUVEC with PBMC; actives raise or lower the signal
Outline: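 Fluorescence ELISA of cell-surface CD38 served as the read-out, with either increase or decrease fitted against DMSO controls. Cells were a human umbilical vein endothelium plus PBMC co-culture under SEB/TSST-1 stimulation, measured 24 h after dosing.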

CD40, CD40 (gene 958) = assay: BSK_SAg_CD40: BioMAP Diversity Plus: SAg Assay for CD40 Biomarker Activity (AID 2283088); details: primary human HUVEC with PBMC; actives raise or lower the signal
Outline: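 HUVEC plus PBMC co-culture, superantigen-activated, with CD40 read by ELISA 24 h after dosing. Curves fitted in both directions against DMSO. Overt cytotoxicity checked by parallel SRB total-protein staining.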

CD69, CD69 (gene 969) = assay: BSK_SAg_CD69: BioMAP Diversity Plus: SAg Assay for CD69 Biomarker Activity (AID 2283089); details: primary human HUVEC with PBMC; actives raise or lower the signal;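 as to AC50: cell surface CD69 protein quantified by ELISA with fluorescence detection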
Outline: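 Primary human vascular co-culture (umbilical vein endothelium with peripheral blood mononuclear cells) exposed to test chemical for 24 h. CD69 levels quantified by fluorescence ELISA; DMSO served as negative control for bidirectional fitting.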

[4] = read-out: Monocyte Chemoattractant Protein-1 (MCP1), CCL2 (gene 6347); assay: BSK_SAg_MCP1: BioMAP Diversity Plus: SAg Assay for Monocyte Chemoattractant Protein-1 (MCP1) Biomarker Activity (AID 2283090); details: primary human HUVEC with PBMC; actives raise or lower the signal
Outline: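 MCP-1 levels in the endothelial–PBMC SAg co-culture were quantified by ELISA at 24 h post-dosing; both increases and decreases versus DMSO scored. Cytotoxicity monitored by SRB total protein in parallel cultures.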

[5] = read-out: E-selectin (Homo sapiens) (UniProt P16581); assay: BSK_SAg_Eselectin: BioMAP Diversity Plus: SAg Assay for Eselectin Biomarker Activity (AID 2283091); details: primary human HUVEC with PBMC; actives raise or lower the signal
Outline: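 Human umbilical vein endothelial cells co-cultured with peripheral blood mononuclear cells, SAg system. E-selectin is measured by ELISA 24 h after dosing and fitted bidirectionally against DMSO. Cytotoxicity is checked by SRB staining of parallel cultures.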

[6] = read-out: Monokine induced gamma interferon (MIG), CXCL9 (gene 4283); assay: BSK_SAg_MIG: BioMAP Diversity Plus: SAg Assay for Monokine induced gamma interferon (MIG) Biomarker Activity (AID 2283092); details: primary human HUVEC with PBMC; actives raise or lower the signal
Outline: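 Endothelial cells and PBMC were co-cultured, exposed to test chemicals, and sampled 24 h later. MIG was measured by ELISA, and responses were fitted in both directions relative to DMSO.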

[7] = BSK_SAg_PBMCCytotoxicity: PBMC Cytotoxicity Assessment in the BioMAP Diversity Plus: SAg Assay (AID 2283093); details: primary human HUVEC with PBMC;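 also: PBMC viability measured as Alamar Blue reduction fluorescence at 546/580 nm; fitted both ways against DMSO so a hit may be loss or gain of signal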
Outline: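 HUVEC/PBMC co-culture; PBMC exposed to chemical 1 h before SEB and TSST-1 activation (20 ng/mL each), incubated 90 h, then Alamar Blue 6 h, fluorescence 546/580 nm. Bidirectional fit versus DMSO baseline.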

[8] = read-out: Interleukin-8 (IL8), CXCL8 (gene 3576); assay: BSK_SAg_IL8: BioMAP Diversity Plus: SAg Assay for Interleukin-8 (IL8) Biomarker Activity (AID 2283094); details: primary human HUVEC with PBMC; actives raise or lower the signal
Outline: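 Human umbilical vein endothelial cells co-cultured with peripheral blood mononuclear cells; IL-8 measured by ELISA 24 h after chemical dosing. Bidirectional concentration-response fitting used DMSO as negative control and activity baseline.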

[9] = BSK_SAg_Proliferation: Cell Proliferation Assessment in the BioMAP Diversity Plus: SAg Assay (AID 2283095); details: primary human HUVEC with PBMC;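 also: relative cell number as total protein by SRB absorbance in sub-confluent culture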
Outline: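 Human umbilical vein endothelial cells co-cultured with peripheral blood mononuclear cells; total protein measured by sulforhodamine B staining (0.1% SRB after 10% TCA fixation), absorbance at 560 nm, at 96 h. Bidirectional fit against DMSO baseline.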

[10] = BSK_SAg_SRB: Viability Assessment in the BioMAP Diversity Plus: SAg Assay (AID 2283096); details: primary human HUVEC with PBMC;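 also: cells read one day after compound addition; hits may be either gain or loss of signal compared with DMSO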
Outline: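 Human umbilical vein endothelial cells co-cultured with PBMC, read 24 h after compound dosing. Total protein measured by sulforhodamine B staining (0.1% SRB after 10% TCA fixation, absorbance 560 nm); bidirectional fit versus DMSO baseline.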

[11] = read-out: Vascular cell adhesion molecule 1 (VCAM1), VCAM1 (gene 7412); assay: BSK_LPS_VCAM1: BioMAP Diversity Plus: LPS Assay for Vascular cell adhesion molecule 1 (VCAM1) Biomarker Activity (AID 2283086); details: primary human HUVEC with PBMC; actives raise or lower the signal
Outline: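 Human umbilical vein endothelial cells co-cultured with peripheral blood mononuclear cells under LPS stimulation were exposed to test chemical for 24 h. VCAM-1 levels were then measured by ELISA, with bidirectional curve fitting relative to DMSO as negative control and baseline.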

[12] = BSK_LPS_PGE2: BioMAP Diversity Plus: LPS Assay for Prostaglandin E2 (PGE2) Biomarker Activity (AID 2283082); details: primary human HUVEC with PBMC; actives raise or lower the signal;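 also: secreted prostaglandin E2 measured by ELISA in LPS-stimulated co-culture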
Outline: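 HUVEC plus PBMC co-culture stimulated with LPS; secreted PGE2 quantified by ELISA 24 h after chemical dosing. Activity fitted bidirectionally against DMSO as negative control and baseline; parallel SRB total-protein staining served as cytotoxicity check.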

[13] = target: human CYP2C9, CYP2C9 (gene 1559) (UniProt P11712); assay: NVS_ADME_hCYP2C9: NovaScreen (NVS) CYP450-related Enzyme Activity (ADME) Assay for human CYP2C9 (AID 2283108; active = hit-call score of the fitted dose curve at least 0.9, where 1 is the maximum)
human CYP2C9, CYP2C9 (gene 1559), sequence (P11712 whole entry, looked up): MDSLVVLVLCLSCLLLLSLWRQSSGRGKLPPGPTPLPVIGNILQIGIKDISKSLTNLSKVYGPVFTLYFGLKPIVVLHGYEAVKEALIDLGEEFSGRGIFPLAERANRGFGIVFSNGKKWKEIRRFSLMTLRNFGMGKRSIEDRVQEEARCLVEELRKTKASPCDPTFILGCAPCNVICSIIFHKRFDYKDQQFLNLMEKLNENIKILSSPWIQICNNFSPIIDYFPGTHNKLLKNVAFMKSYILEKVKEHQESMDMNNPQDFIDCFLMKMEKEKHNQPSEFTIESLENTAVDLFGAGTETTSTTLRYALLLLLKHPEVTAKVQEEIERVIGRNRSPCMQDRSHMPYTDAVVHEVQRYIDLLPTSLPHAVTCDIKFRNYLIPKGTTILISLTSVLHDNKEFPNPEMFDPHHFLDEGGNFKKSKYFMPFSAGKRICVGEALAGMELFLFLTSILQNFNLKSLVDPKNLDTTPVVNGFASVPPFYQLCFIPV
Outline: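 Recombinant human CYP2C9 expressed in SF9 cells, fluorogenic substrate, fluorescence read 0.75 h after dosing. Chemicals first run in duplicate at 10 uM, with actives followed in concentration series; loss of signal versus acetonitrile baseline.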

[14] = target: Cytochrome P450 2C19 (Homo sapiens) (UniProt P33261); assay: NVS_ADME_hCYP2C19: NovaScreen (NVS) CYP450-related Enzyme Activity (ADME) Assay for human CYP2C19 (AID 2283113; active = hit-call score of the fitted dose curve at least 0.9, where 1 is the maximum;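 also: potency for inhibition seen as loss of fluorescent signal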)
Outline: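 Cell-free recombinant human CYP2C19 from insect cells, fluorescent substrate; activity read by fluorescence intensity 1 h after dosing. Primary screen in duplicate at 10 uM; actives retested in concentration series. Signal loss versus acetonitrile negative control.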

Measured: AC50

Tumor necrosis factor (Homo sapiens), sequence (P01375 whole entry, looked up): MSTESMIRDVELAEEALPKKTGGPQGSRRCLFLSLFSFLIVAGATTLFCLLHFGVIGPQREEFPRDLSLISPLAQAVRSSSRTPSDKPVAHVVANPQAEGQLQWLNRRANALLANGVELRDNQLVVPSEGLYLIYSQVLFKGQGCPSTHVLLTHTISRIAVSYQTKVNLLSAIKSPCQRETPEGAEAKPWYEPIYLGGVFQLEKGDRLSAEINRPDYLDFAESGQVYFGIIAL
E-selectin (Homo sapiens), sequence (P16581 whole entry, looked up): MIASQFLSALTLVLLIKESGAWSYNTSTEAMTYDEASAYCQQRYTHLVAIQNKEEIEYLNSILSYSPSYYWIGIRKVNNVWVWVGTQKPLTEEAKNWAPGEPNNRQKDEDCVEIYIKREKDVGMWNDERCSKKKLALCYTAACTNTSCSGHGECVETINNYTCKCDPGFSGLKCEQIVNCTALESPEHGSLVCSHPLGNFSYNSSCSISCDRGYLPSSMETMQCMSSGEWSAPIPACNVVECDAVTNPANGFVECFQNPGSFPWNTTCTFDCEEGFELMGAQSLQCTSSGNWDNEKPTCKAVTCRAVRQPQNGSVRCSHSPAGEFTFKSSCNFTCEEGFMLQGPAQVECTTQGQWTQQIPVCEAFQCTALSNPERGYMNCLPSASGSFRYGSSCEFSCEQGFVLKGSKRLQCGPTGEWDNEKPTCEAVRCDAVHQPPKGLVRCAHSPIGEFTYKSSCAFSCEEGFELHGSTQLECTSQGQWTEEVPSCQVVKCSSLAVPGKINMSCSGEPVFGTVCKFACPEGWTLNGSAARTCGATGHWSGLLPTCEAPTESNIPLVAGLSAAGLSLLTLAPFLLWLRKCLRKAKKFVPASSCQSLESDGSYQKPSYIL

C=C[Si](OCC)(OCC)OCC
not listed: [11] | [12] | [13] | [14]
inactive: all other assays above

OC[C@H]1O[C@H](O[C@]2(CCl)O[C@H](CCl)[C@@H](O)[C@@H]2O)[C@H](O)[C@@H](O)[C@H]1Cl
not listed: [12] | [13] | [14]
inactive: all other assays above

CCn1c2ccccc2c2cc(N)ccc21
inactive: [2] | [3] | [5] | [6] | [7] | [9] | [10]
active: [12] 5.42 µM | [1] 7.37 µM | CD38, CD38 (gene 952) 4.91 µM | CD40, CD40 (gene 958) 6.33 µM | CD69, CD69 (gene 969) 4.02 µM | [4] 1.85 µM | [8] 20.8 nM | [13] 405 nM | [14] 2.03 µM

O=C(O)c1cn(-c2ccc(F)cc2)c2cc(N3CCNCC3)c(F)cc2c1=O
not listed: [11] | [12] | [13] | [14]
inactive: all other assays above

Cc1ccc(Nc2ccc(O)c3c2C(=O)c2ccccc2C3=O)cc1
active: [12] 1.06 µM | [3] 435 nM
not listed: [13] | [14]
inactive: all other assays above

CC1COc2ccccc2N1C(=O)C(Cl)Cl (configuration not stated)
inactive: [2] | [4] | [6] | [7] | [8] | [9]
active: [1] 8.01 µM | [3] 4900 nM | CD38, CD38 (gene 952) 10.4 µM | CD40, CD40 (gene 958) 7.65 µM | CD69, CD69 (gene 969) 5.91 µM | [5] 13.3 µM | [10] 10.3 µM

Cc1ccc2n[nH]nc2c1
not listed: [11] | [12] | [13] | [14]
inactive: all other assays above
